Results: PubChem BioAssay AID720700 (The Scripps Research Institute Molecular Screening Center, 2013)
Among all 370,000 compounds or so, about 3,100 (0.84%) were called active. Rule as the data show it: active = inhibition above about 9.5%; inactive = the rest. The full list was thinned out, with actives kept by preference.

Target: 1-phosphatidylinositol 4,5-bisphosphate phosphodiesterase gamma-1 (Homo sapiens) (UniProt P19174)
Experiment: PLC-gamma1 enzyme inhibitors, primary screen, biochemical, fluorescence, purified enzyme (AID 720700)
Conditions: purified PLC-gamma1, fluorogenic substrate, at 12.2 µM, stronger effect = higher value

Sequence of 1-phosphatidylinositol 4,5-bisphosphate phosphodiesterase gamma-1 (Homo sapiens) (P19174 whole entry, looked up): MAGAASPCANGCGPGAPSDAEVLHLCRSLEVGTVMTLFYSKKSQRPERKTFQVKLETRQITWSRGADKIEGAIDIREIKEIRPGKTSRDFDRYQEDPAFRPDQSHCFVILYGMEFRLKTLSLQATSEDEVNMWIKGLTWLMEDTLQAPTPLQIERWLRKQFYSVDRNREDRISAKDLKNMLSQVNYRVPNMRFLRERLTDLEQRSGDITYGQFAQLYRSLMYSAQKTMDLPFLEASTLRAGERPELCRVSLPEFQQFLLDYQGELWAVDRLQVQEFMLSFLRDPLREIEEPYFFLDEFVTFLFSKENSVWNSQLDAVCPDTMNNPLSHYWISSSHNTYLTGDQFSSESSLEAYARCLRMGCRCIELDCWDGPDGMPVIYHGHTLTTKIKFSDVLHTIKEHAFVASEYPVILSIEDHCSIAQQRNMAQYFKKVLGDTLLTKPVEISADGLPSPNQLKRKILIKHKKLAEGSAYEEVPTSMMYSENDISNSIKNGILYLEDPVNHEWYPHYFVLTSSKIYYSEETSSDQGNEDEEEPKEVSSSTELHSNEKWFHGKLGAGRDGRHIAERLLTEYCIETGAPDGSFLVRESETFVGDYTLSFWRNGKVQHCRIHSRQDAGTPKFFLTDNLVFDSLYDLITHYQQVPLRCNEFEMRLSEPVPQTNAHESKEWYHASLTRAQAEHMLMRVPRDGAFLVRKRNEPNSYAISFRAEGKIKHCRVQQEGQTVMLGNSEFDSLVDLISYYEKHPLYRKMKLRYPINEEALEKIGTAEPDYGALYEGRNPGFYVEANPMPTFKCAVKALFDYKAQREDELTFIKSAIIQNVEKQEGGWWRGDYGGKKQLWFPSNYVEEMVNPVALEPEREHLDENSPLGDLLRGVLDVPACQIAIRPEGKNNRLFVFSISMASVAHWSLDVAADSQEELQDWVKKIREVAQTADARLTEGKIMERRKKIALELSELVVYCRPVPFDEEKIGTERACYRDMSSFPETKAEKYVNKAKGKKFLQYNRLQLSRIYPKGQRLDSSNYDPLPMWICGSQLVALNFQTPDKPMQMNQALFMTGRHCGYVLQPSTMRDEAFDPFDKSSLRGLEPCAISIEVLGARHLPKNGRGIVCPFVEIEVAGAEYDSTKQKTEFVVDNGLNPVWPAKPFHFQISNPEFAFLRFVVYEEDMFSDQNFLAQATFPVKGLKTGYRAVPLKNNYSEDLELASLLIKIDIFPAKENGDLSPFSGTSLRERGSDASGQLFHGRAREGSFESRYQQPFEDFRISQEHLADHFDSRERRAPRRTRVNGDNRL

Row | SMILES | inhibition
1 | COC(=O)C1CN(CCc2ccccc2)CCS(=O)(=O)N1Cc1ccc(F)cc1 (stereo unspecified) | 0.52% (inactive)
2 | O=C(C(=O)N1CCN(c2ccccc2)CC1)c1ccc2c(c1)OCO2 | -0.77% (inactive)
3 | COc1ccc(CCNC(=O)COC(=O)Cc2ccccc2F)cc1 | 10.7% (active)
4 | O=C1c2ccccc2C(O)N1Cc1ccccc1Cl (stereo unspecified) | -1.89% (inactive)
5 | O=C(C[C@H]1C(=O)N(c2ccc(F)c(F)c2)C[C@@H]1Cc1ccccc1)Nc1ccccc1 | 17.8% (active)
6 | O=C(C1CCN(S(=O)(=O)c2ccccc2)CC1)N1CCN(C2CCCCC2)CC1 | -0.77% (inactive)
7 | CCN(CC)CCCNC(=O)c1ccc2c(=O)n(Cc3ccc4c(c3)OCO4)c(=S)[nH]c2c1 | -2.49% (inactive)
8 | O=C(CSc1nnc(-c2ccccn2)n1-c1ccc(Cl)cc1)Nc1ccccc1-c1ccccc1 | 0.96% (inactive)
9 | O=C(CCCCCN1C(=O)C2C3C=CC(C3)C2C1=O)Nc1ccccn1 (stereo unspecified) | 1.47% (inactive)
10 | COc1ccc(CC(N)c2csc(NC(=O)Nc3ccc(C(C)C)cc3)n2)cc1 (stereo unspecified) | 2.68% (inactive)
11 | CCC(=O)OCCCN1C(=O)CCC12CCC(c1ccccc1)CC2 (stereo unspecified) | 1.02% (inactive)
12 | Cc1ccccc1CN1CCCCC(NC(=O)Nc2ccccc2F)C1=O (stereo unspecified) | 4.92% (inactive)
13 | O=C(Nc1cccc([N+](=O)[O-])c1)Nn1cnnc1 | 10.4% (active)
14 | Cc1cc(C)n(S(=O)(=O)c2cccc([N+](=O)[O-])c2)n1 | 0.37% (inactive)
15 | COCCNC(=O)c1ccc(Cn2c(SCC(=O)NCC3CCCO3)nc3ccc(Br)cc3c2=O)cc1 (stereo unspecified) | 0.38% (inactive)
16 | O=C(NCc1ccco1)C1CCCN(S(=O)(=O)c2ccc(Cl)s2)C1 (stereo unspecified) | 2.2% (inactive)
17 | Cc1ccc(S(=O)(=O)N2CCN(C(=O)Cc3sc(C)nc3-c3ccc(F)cc3)CC2)c(C)c1 | -4.71% (inactive)
18 | COc1ccc(C(C)=O)cc1COc1ccc(Cl)c(C)c1 | 2.04% (inactive)
19 | CC(C)CNC(=O)OCc1cn(Cc2ccc(F)cc2)nn1 | -0.35% (inactive)
20 | Cc1nc(-c2ccc(F)cc2)c(CC(=O)N2CCN(S(=O)(=O)c3ccc(F)cc3)CC2)s1 | 12.6% (active)
21 | Cc1ccc(NC(=O)Cc2cccc(F)c2)c(S(=O)(=O)N2CCOCC2)c1 | -42.8% (inactive)
22 | CS(=O)(=O)N(CC(O)Cn1c2ccccc2c2ccccc21)c1cccc2ccccc12 (stereo unspecified) | -10.8% (inactive)

Row | SMILES | inhibition
23 | C=CCN(C(=O)[C@@H](CCCC)[C@@H](O)c1ccc(Cl)cc1)c1ccccc1 | -0.11% (inactive)
24 | CCC(CO)Nc1cccc2c1S(=O)(=O)N(Cc1cn(Cc3ccccc3C(F)(F)F)nn1)Cc1ccccc1O2 (stereo unspecified) | -5.47% (inactive)
25 | O=C1N/C(=N\N=C\c2ccco2)SC1Cc1ccc(F)cc1 (stereo unspecified) | 2.17% (inactive)
26 | COc1cccc(Cn2cc(COC(=O)Nc3ccc(F)cc3)nn2)c1 | -1.49% (inactive)
27 | CN1c2ccc(C=O)c3c(C=O)ccc(c23)N(C)C1(C)C | -156% (inactive)
28 | O=c1c2ccccc2c(-c2ccccc2)nn1-c1ccccn1 | 2.78% (inactive)
29 | Cc1cc(NS(=O)(=O)c2ccc(NC(=O)CSc3nnc(SCc4ccc(F)cc4)s3)cc2)nc(C)n1 | 6.25% (inactive)
30 | CCC(c1ccc(NC(=O)OC(C)(C)C)cc1)c1cc(OC)cc(OC)c1 (stereo unspecified) | 1.5% (inactive)
31 | CCOc1ccc(CCNC(=O)COC(=O)CCS(=O)(=O)c2ccc(C)cc2)cc1OCC | 9.85% (active)
32 | Cc1cccc(C(=O)Nc2c(-c3ccc(F)cc3)nc3ncccn23)c1 | -270% (inactive)
33 | COc1ccc(-c2ccc(CN3C(CC(C)C)C(=O)N(Cc4cn(CC5CCCCC5)nn4)CCS3(=O)=O)cc2)cn1 (stereo unspecified) | -1.63% (inactive)
34 | Cc1n[nH]c(=O)n1-c1ccc(Oc2ccccc2)cc1 | -0.23% (inactive)
35 | O=[N+]([O-])c1cc(S(=O)(=O)N2CCCC2)ccc1NN=C1CCCC1 | 7.15% (inactive)
36 | FC(F)(F)c1cnc(Oc2ccccc2-c2nnc(-c3ccc(Cl)cc3)o2)c(Cl)c1 | 12.3% (active)
37 | COc1ccc(N2CCN(CCNS(=O)(=O)c3ccc(Cl)s3)CC2)cc1 | -2.58% (inactive)
38 | O=C(CN1CCN(c2ccc(O)cc2)CC1)Nc1ccc(-c2ccccc2)cc1 | 5.1% (inactive)
39 | CCOC(=O)N1CCN(C(=O)C[C@H]2C[C@@]3(C(=O)OC)C(=C[C@H](C(C)(C)C)O[C@@H]3C)N(Cc3ccc(Cl)cc3Cl)C2=O)CC1 | -0.28% (inactive)
40 | CC(CCN1CCC(C(O)(c2ccccc2)c2ccccc2)CC1)Oc1ccc(C(F)(F)F)cc1 (stereo unspecified) | 6.64% (inactive)
41 | C=CCN(C)CC#Cc1ccccc1 | 1.26% (inactive)
42 | CCOC(=O)[C@]12CCCC3=C1N(CCC3)C(=O)[C@@H](CC(=O)NCc1cccs1)C2 | -0.59% (inactive)
43 | O=C1CS(=O)CN1c1ccc(Oc2ccccc2)cc1 (stereo unspecified) | 12% (active)
44 | CN(CC(=O)NC1CCN(Cc2ccccc2)CC1)S(=O)(=O)c1ccc(Cl)s1 | 6.37% (inactive)

Row | SMILES | inhibition
45 | CCc1cc(C(=O)c2ccc(OC)cc2)c(NC(=O)CN2CCN(C)CC2)s1 | -5.73% (inactive)
46 | Cc1ccc(Cn2cc(CN3[C@@H](C)COc4cc(Br)ccc4S3(=O)=O)nn2)cc1 | 0.13% (inactive)
47 | N#Cc1cccc(NC(=O)c2cc(C3CCCCN3C(=O)CCc3ccccc3)on2)c1 (stereo unspecified) | 5.27% (inactive)
48 | O=C(NCC1COc2ccccc2O1)c1ccc(NC(=O)c2cc(F)ccc2F)cc1 (stereo unspecified) | -4.17% (inactive)
49 | C[C@@H]1ON(C)[C@H]2C[C@H]3c4[nH]c5cccc(-c6ccc7c(c6)OCO7)c5c4CCN3C[C@@H]12 | -51.7% (inactive)
50 | O=C(NCCCN1CCCCCC1)C1CC(=O)N(C2CCCC2)C1 (stereo unspecified) | -1.08% (inactive)
51 | COc1cccc(CNC(=O)CNS(=O)(=O)c2ccc3nc(C)sc3c2)c1OC | 2.68% (inactive)
52 | C=CC1=C(C(=O)O)N2C(=O)[C@@H](NC(=O)/C(=N/OCC(=O)O)c3csc(N)n3)[C@H]2SC1 | 22.2% (active)
53 | O=C(NCCCc1ccccc1)[C@H](Cc1ccccc1)NC1(C(=O)NCCc2c[nH]c3ccccc23)CCC1 | -0.08% (inactive)
54 | CCN(CC)C(=O)CC[C@H]1CC[C@]2(CCCN(Cc3ccc(Cl)cc3)C2)O1 | 3.26% (inactive)
55 | O=C(c1cccc(C(F)(F)F)c1)N1CC[C@H]2[C@H](CCCN2Cc2cc(F)cc(F)c2)C1 | -2.47% (inactive)
56 | CCN(C(=O)[C@@H](C1CC1)[C@@H](O)c1ccc2ccccc2c1)c1ccccc1 | 1.27% (inactive)
57 | N#Cc1c(NC(=O)C2CCCO2)sc2c1CCCCC2 (stereo unspecified) | 12.2% (active)
58 | O=C(CN1CCOCC1)Nc1c(Cl)cc(Cl)cc1Cl | 0.95% (inactive)
59 | Cc1ccc(NC(=O)Nc2cc(C)nn2-c2ccccc2)cc1 | -1.85% (inactive)
60 | COc1ccc(N2CC(C(=O)NCCS(=O)(=O)N3CCN(c4ccccc4)CC3)CC2=O)cc1 (stereo unspecified) | 4.62% (inactive)
61 | CN(C(=O)c1cccc(NC(=O)Cc2cccc([N+](=O)[O-])c2)c1)C1CCCCC1 | 8.53% (inactive)
62 | COC(=O)C[C@H]1CC[C@H]2[C@H](COc3ccc(NC(=O)C4CC4)cc3C(=O)N2C)O1 | -1% (inactive)
63 | Cc1cc(C)c(NC(=O)CN2CCOCCOCCOCCOCC2)c(C)c1 | 14% (active)
64 | Cc1nc2ccc(NC(=O)c3cccc(S(=O)(=O)N4CCOCC4)c3)cc2s1 | 14% (active)
65 | c1coc(CCNc2ncnc3ccc(-c4ccc5c(c4)OCO5)cc23)c1 | -114% (inactive)
66 | COC(=O)[C@]12C[C@H](CC(=O)N3CCOCC3)C(=O)N(Cc3ccc(Cl)cc3Cl)C1=C[C@H](COCc1ccccc1)O[C@@H]2C | 1.02% (inactive)

Row | SMILES | inhibition
67 | Cc1ccc(Cn2ccc(NC(=O)C3C4CCC(C4)C3C(=O)O)n2)cc1 (stereo unspecified) | 9.61% (active)
68 | C/C(=N\NC(=O)c1cccc(N2CCCC2=O)c1)c1ccc(N)cc1 | 1.08% (inactive)
69 | C[C@]12c3[nH]c4ccc(Cl)cc4c3CCN1C(=O)[C@@H](CC(=O)NCCCn1ccnc1)C[C@@H]2C(=O)N1CCOCC1 | 13.5% (active)
70 | C=CCOc1ccccc1/C=N/NC(=O)Cc1ccccc1 | 13.9% (active)
71 | Cc1ccc(-c2csc(N(Cc3ccco3)C(=O)c3cccs3)n2)cc1 | 0.51% (inactive)
72 | COC(=O)c1ccc(C23CC4(C2)[C@H](CN(Cc2cccnc2)[C@@H]4c2ccccc2)C3c2ccc(Cl)nc2)cc1 (stereo partly specified) | 2.06% (inactive)
73 | O=C1CCC2(CCC(c3ccc(Cl)cc3)CC2)N1CCO (stereo unspecified) | 1.68% (inactive)
74 | CCOC(=O)[C@]12CCCC=C1N(Cc1ccc(OC)cc1)C(=O)[C@@H]2CC(=O)NCc1cccs1 | 0.39% (inactive)
75 | O=CN1CCN(C(=O)c2ccc3c(c2)OCO3)CC1 | 0.54% (inactive)
76 | O=C1CC[C@@H](COc2ccc3[nH]cc(-c4ccccc4)c3c2-c2ccccc2)N1 | -12.8% (inactive)
77 | COC(=O)c1cc(S(=O)(=O)N2CCN(c3ccccc3C)CC2)cn1C | -2.77% (inactive)
78 | CS(=O)(=O)N(Cc1ccc(Cl)cc1)c1ccc(C(=O)NCCSCc2ccco2)cc1 | 9.72% (active)
79 | C=CC[C@@H](CC(=O)NCCO)C(=O)N[C@H](C)COC(=O)[C@@H](CC=C)CC(=O)OC(C)(C)C | 9.97% (active)
80 | C=CCn1c(SCn2nnc3ccccc3c2=O)nnc1-c1ccc(Cl)cc1 | 11.2% (active)
81 | CCOC(=O)[C@]12CCCC3=C1N(CCC3)C(=O)[C@@H](CC(=O)NCC13CC4CC(CC(C4)C1)C3)C2 | 0.85% (inactive)
82 | O=C(CNC(=O)c1ccc(Br)o1)NCC1CCCO1 (stereo unspecified) | -1.19% (inactive)
83 | C=CC[C@@H](CC(=O)N[C@@H](CO)Cc1ccccc1)C(=O)N[C@H](COC(=O)[C@H](CC=C)CC(=O)OC(C)(C)C)Cc1ccccc1 | 0.69% (inactive)
84 | COC(=O)c1cccc(Cn2ccc3ccc(-c4ccc5ccn(C(=O)C6CCCCC6)c5c4)cc32)c1 | -51.3% (inactive)
85 | CNC(=O)n1ccc(C(=O)N2CCCCC2)n1 | 9.53% (active)
86 | O=C1CCC(C(=O)OCC(=O)Nc2ccc(OC(F)F)cc2)=NN1 | 3.57% (inactive)
